Sampled rows, rich in hits. Any-hit rate of the full collection: about 3.5%.
ANO1 block: blocks the mouse calcium-activated chloride channel TMEM16A | HEK293 TMEM16A/YFP iodide influx fluorescence, ionomycin | normalized B-score (activity score, 25-100; higher = stronger inhibition) at 10 µM | 310,000 compounds, 1.2% hits | AID 588511;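 active = ratio plate-corrected score three or more library SD toward inhibition, starting fluorescence score within five deviations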;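 also: score derived from kinetic fluorescence span divided by baseline fluorescence per well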
KCNK9 block: inhibitors of human KCNK9 two-pore domain potassium channel. Q9NPC2. HEK293 KCNK9, FluxOR thallium flux fluorescence; active compounds read low. B-score at 10 µM. 310,000 compounds, 1.2% hits. AID 488922;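 active = ratio B-score over 3 SD below the library mean, with starting fluorescence within 5 SD of its mean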;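 also: negative B-score means less thallium flux so channel inhibition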
KCNK3 block: human KCNK3 channel inhibition, primary screen; B-score at 10 µM; O14649; 340,000 compounds, 0.84% hits; CHO-KCNK3 thallium flux, FluxOR fluorescence; active compounds read low; AID 602410;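 active = B-score under library mean minus 4 SD, starting fluorescence ratio at most library mean plus 5 SD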;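 also: more negative B-score means stronger inhibition of thallium flux through KCNK3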
Kir21 inh: inhibitors of mouse Kir2.1 inward-rectifier potassium channel; P35561; HEK293-Kir2.1, FluxOR thallium flux fluorescence; active compounds read low; AID 1672; B-score at 10 µM; 310,000 compounds, 0.85% hits;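 active = fluorescence ratio B-score at or below minus 3 SD of library scores, with starting-brightness B-score within 2 SD, cut at about -4.2 in these data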;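 also: channel flux triggered by added potassium and thallium sulfate stimulus; B-score of peak minus minimum fluorescence over baseline after thallium stimulus; more negative B-score means stronger Kir2.1 block with less thallium influx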
Target sequence (P35561 whole entry, looked up): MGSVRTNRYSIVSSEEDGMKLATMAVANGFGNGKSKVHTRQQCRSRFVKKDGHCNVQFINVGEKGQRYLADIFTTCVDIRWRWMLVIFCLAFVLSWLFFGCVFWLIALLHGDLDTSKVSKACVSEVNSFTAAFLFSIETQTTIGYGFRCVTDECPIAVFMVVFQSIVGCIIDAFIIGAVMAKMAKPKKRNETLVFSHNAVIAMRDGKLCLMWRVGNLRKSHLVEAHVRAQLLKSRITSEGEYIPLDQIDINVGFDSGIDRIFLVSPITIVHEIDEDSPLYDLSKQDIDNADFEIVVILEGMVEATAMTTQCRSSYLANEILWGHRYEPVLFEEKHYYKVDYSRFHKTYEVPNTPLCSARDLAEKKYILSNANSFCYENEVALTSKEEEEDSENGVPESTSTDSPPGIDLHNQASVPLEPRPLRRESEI
ANO1 activ: activates or potentiates the mouse TMEM16A chloride channel; B-score at 10 µM; 340,000 compounds, 0.3% hits; HEK293 TMEM16A/YFP-H148Q/I152L, iodide quench fluorescence; active compounds read low; Q8BHY3;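 active = fluorescence-ratio B-score plate-corrected deviation score at least 3 library SD below zero, with starting fluorescence score within 5 deviations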;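 also: channel opened by trigger with iodide after compound preincubation; score built on the fluorescence ratio of max minus min over baseline; more negative score means more quench and so TMEM16A activation or potentiation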
Large screens that a line does not name were inactive.

COC(=O)c1cc2ccsc2n1CC(=O)Nc1cc(Cl)ccc1OC	ANO1 block 25
Cc1ccccc1C(=O)Oc1ccc2ccc(O)cc2c1	none
O=C(COc1cccc(C(F)(F)F)c1)Nc1ccccc1N1CCCCC1	KCNK9 block -7.8
CN1C(C(=O)NCc2cccc(Br)c2)CC2Cn3c(nc4cc(Cl)c(Cl)cc43)C21 (configuration not stated)	ANO1 activ -4.8
S=C1NC2(CCCCC2)NN1c1ccccc1	ANO1 activ -5
N#C/C(=C\c1c(N2CCOCC2)nc2ccccn2c1=O)S(=O)(=O)c1ccccc1	none
C=CCc1ccc(OCCCNCc2ccccc2)c(OC)c1	Kir21 inh -8.02
COc1ccc(CNC(=O)c2c(O)c3ccccc3n(C)c2=O)cc1OC	none
O=C(NCc1ccccc1Cl)c1ccc(S(=O)(=O)Nc2cccc(C(F)(F)F)c2)cc1	ANO1 block 100
Cc1cc2oc(=O)cc(CN3CCCCC3)c2cc1C(C)C	none
CC(C)Cc1nc(SCC(=O)N2CCCC2)c2c(=O)n(C)c(=O)n(C)c2n1	none
OCC[C@@H]1NCc2cc(CO)cc(-c3ccccc3)c21	KCNK3 block -9.93 (no result: ANO1 block, KCNK9 block, Kir21 inh, ANO1 activ)
CC(C)c1ccc(C(O)P(=O)(OC2CCCCC2)OC2CCCCC2)cc1 (configuration not stated)	none
Cc1ccc(N2C(=O)CCC(C(=O)O)C2c2cccs2)cc1 (configuration not stated)	none
Cc1nn(C)c(NC(=O)c2ccccc2Cl)c1Cl	none
O=C(Nc1ccc(N2CCCC2)c(Cl)c1)c1ccco1	none
O=C(Nc1ccc(Cl)cc1)Nc1ccccc1Sc1ncc([N+](=O)[O-])s1	none
CCCCCC(=O)Nc1nc(C)c(-c2csc(Nc3cc(Cl)ccc3OC)n2)s1	none
CC1=CC(C)(C)N(C(=O)c2ccccc2)c2ccc(C)cc21	none (no result: ANO1 block)
O=C(N/N=C/c1ccc([N+](=O)[O-])cc1)c1[nH]ncc1Br	none
COC(=O)c1ccc(CN(c2ccc(C(=O)O)c(O)c2)S(=O)(=O)c2ccc(Cl)c([N+](=O)[O-])c2)cc1	ANO1 block 100
CC1CCN(CCCOc2ccc(Br)cc2Cl)CC1	Kir21 inh -7.6
CCCCCCSC1=C(C#N)C(c2ccccc2)CC(=O)N1 (configuration not stated)	KCNK9 block -7.2
O=c1c(C(c2ccccc2)c2c(O)sc3ccccc3c2=O)c(O)sc2ccccc12	ANO1 block 100, KCNK9 block -8.17
Cc1c(NC(=O)C(C)OC(=O)/C=C/c2ccc(OC(F)F)cc2)c(=O)n(-c2ccccc2)n1C (configuration not stated)	none
CCOC(=O)N1CCN(C(=O)/C=C/c2cccc([N+](=O)[O-])c2)CC1	none
COc1ccccc1C(=O)OCc1nc(N)nc(Nc2ccccc2C)n1	Kir21 inh -5.2
O=C(CSc1ncnc2sc3c(c12)CCCC3)c1ccccc1	ANO1 activ -5
CN1C(=O)/C(=C/c2ccccc2Cl)Sc2ccc(C(=O)N3CCCC3)cc21	ANO1 block 100
O=C(/C=C/c1ccc(O)c(O)c1)OC1C(O)CC(OC(=O)/C=C/c2ccc(O)c(O)c2)(C(=O)O)CC1O (configuration not stated)	none
Cc1noc(C)c1COC(=O)C1(c2cccc(F)c2)CCCC1	Kir21 inh -4.3
COc1ccc([N+](=O)[O-])cc1NC(=O)C1CCCCC1C(=O)O (configuration not stated)	none
COc1ccc(-c2oc(NC(=O)CCl)c(C#N)c2-c2ccc(OC)cc2)cc1	ANO1 block 100
CCOc1ccc(NS(=O)(=O)c2ccc(OC)c(C)c2)cc1	Kir21 inh -7.5
CC(=O)Nc1ccc(N=Cc2nc(-c3ccc(C)cc3)oc2O)cc1	KCNK9 block -6.8
Cc1ccc(C(=O)Nc2ccccc2C(=O)N2CCCC(C)C2)cc1 (configuration not stated)	none
O=C(NCCCN1CCCCC1)c1ccc(CS(=O)c2ccc(F)cc2)o1 (configuration not stated)	none
Cc1ccc(C2=NN(Cc3nnc(-c4ccccc4)o3)C(=O)SC2)cc1	ANO1 block 25
COc1cccc(C(C)NC(=O)c2ccncc2)c1 (configuration not stated)	none
COc1c(C=O)c2c(c(OC)c1OC)-c1ccc(OC)c(=O)cc1C(NC(C)=O)CC2 (configuration not stated)	none (no result: ANO1 block, KCNK9 block, Kir21 inh)
CC1=C(C(=O)OCc2ccccc2)C(c2ccc(-c3ccccc3)cc2)NC(=O)N1CCCC(=O)O (configuration not stated)	none (no result: KCNK3 block, ANO1 activ)
NC(=O)c1cccc(-c2cnc(N)c(C(=O)c3cccnc3)n2)c1	none (no result: ANO1 block, KCNK9 block, Kir21 inh)
COC(=O)c1sccc1NC(=O)c1ccccc1	none
C(=N\N1CCOCC1)/c1cccs1	none
OCCN1CCN(CCCN2c3ccccc3Sc3ccc(Cl)cc32)CC1	Kir21 inh -5.59

Screens deposited in PubChem BioAssay by Johns Hopkins Ion Channel Center.
